Bioassay records from PubChem.
S2 tox: Viability Counterscreen for Primary qHTS for Inhibitors of ATXN expression | Potency, µM (series often up to 56.7 µM), most hits filed as cytotoxic | AID 651635, 2014 | 0.49% of 400,000 active | S2 cells (HEK-293 line with an ATXN2-luciferase reporter) viability, CellTiter-Fluor protease fluorescence, 24 h; also: nearly all actives have a fitted effect of over 40% in size
KB-3-1 tox: qHTS assay for MDR1-selective chemotherapeutics: Primary screen using the parental adenocarcinoma cell KB-3-1. KB-3-1 viability, CellTiter-Glo ATP luminescence, 72 h. Potency, µM (top dose mostly 46.1 µM), actives largely listed as cytotoxic. 1.4% of 400,000 active; also: % is scaled to controls: 0 for no effect and ±100 for the full control effect; nearly all actives have a fitted effect of over 60% in size
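Luminescent ATP read-out (CellTiter-Glo) measures survival of drug-naive KB-3-1 cells after 72 h compound exposure at 37 °C. Titration series was screened from lowest to highest concentration, with DMSO vehicle plates as background controls.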
TGFb inhibitor: qHTS for Inhibitors of TGF-b; HepG2 CAGA-GFP TGF-b/SMAD3 reporter, GFP fluorescence, 18 h; TGF-beta stimulated, 500 pg/mL final; Potency, µM (series often up to 46.1 µM), inactives show at the top dose activity, negative = inhibition, most hits filed as inhibitors; 1.2% of 410,000 active; AID 588855, 2011; also: % is scaled to controls: 0 for no effect and ±100 for the full control effect; nearly all actives have a fitted effect of over 65% in size
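Inhibition was scored as loss of TGF-beta-induced (500 pg/mL final, 18 hours, 37 degrees C) GFP in HEPG2 cells carrying a CAGA-GFP reporter, in DMEM with 1% FBS. Well GFP was summed per cell; Activity was normalised to unstimulated and stimulated DMSO wells, then concentration-response fitting.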
ATXN2 expr inh: Primary qHTS for Inhibitors of ATXN expression; HEK-293 ATXN2-luciferase reporter, luminescence, 24 h; AID 1745845, 2022; Potency, µM (titrated, usually from 57 µM), for inactives: at the highest dose activity change, negative = inhibition, actives largely listed as inhibitors; 0.72% of 360,000 active; also: % is scaled to controls: 0 for no effect and ±100 for the full control effect; nearly all actives have a fitted effect of over 55% in size
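qHTS (up to 57 uM final) was run with 24 h compound exposure of reporter cells at 37 °C. Each well was multiplexed: SteadyGlo luminescence measured ATXN2-luciferase expression after a fluorogenic Gly-Phe-AFC viability readout (25 uM final).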
HepG2 viability: qHTS for Inhibitors of TGF-b: Cytotox Counterscreen | HepG2 CAGA-GFP viability, ATP luminescence, 18 h | Potency, µM (doses to about 46.1 µM), for inactives: at the highest dose activity change, negative = cytotoxicity, actives largely listed as cytotoxic | 0.76% of 410,000 active | AID 588856, 2011
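HepG2 CAGA-GFP cells (1000/well, DMEM with 1% FBS) received compound, then TGF-beta at 500 pg/mL final, and were incubated 18 hours at 37 degrees C. Viability was read by CellTiter-Glo luminescence. Media-only wells were set as complete cell-killing and DMSO as no toxicity.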
KB-V1 MDR tox: qHTS assay for MDR1-selective chemotherapeutics: Primary screen using the drug-selected MDR subline cells KB-V1. KB-V1 MDR cells viability, CellTiter-Glo, 72 h. Potency, µM (top dose mostly 46.1 µM), most hits filed as cytotoxic. 3.4% of 400,000 active. AID 1347076, 2019; also: % is scaled to controls: 0 for no effect and ±100 for the full control effect; nearly all actives have a fitted effect of over 60% in size
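Cytotoxicity via CellTiter-Glo luminescence after 72 h compound exposure at 37 degrees C. Cells: drug-selected KB-V1 line, DMEM phenol-red free plus 10% FBS. Compounds tested at multiple concentrations; normalized data fitted to concentration-effect curves.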
Starred values were filed as active, the others as inactive; i = inactive; ? = inconclusive; · = no result shown; ! = a repeat was not active. Most compounds without a hit are left out; they make up all but 5.9% or so of the library. Calls follow the shape of the dose curve; as a rule, active = well fitted curve in the direction sought with a large enough effect; inconclusive = small, poorly fitted or top-dose-only effect, or another doubt; inactive = no such curve, though single readings can be large; an effect the other way counts as inactive or inconclusive. Potency is read from the fitted curve at half-maximal effect.

SMILES | S2 tox | KB-3-1 tox | TGFb inhibitor | ATXN2 expr inh | HepG2 viability | KB-V1 MDR tox
CN(C)S(=O)(=O)c1cccc(NC(=O)Cc2ccc(Cl)cc2)c1 | i | i | -13.3% | -11.2% | 0.9% | 20.6µM*
COc1ccc(C2CC(c3cccs3)=NN2C(=O)c2ccccc2)cc1OC (stereo not given) | ? | i | 14.5% | -10.1% | -17.2% | i
Cc1cccnc1C(NC(=O)C1CCN(Cc2cn(C)c3ccccc23)CC1)c1ccc(Cl)cc1 (stereo not given) | ? | ? | ? | ? | 8.91µM* | ?
CCOC(=O)c1ccccc1NS(=O)(=O)c1ccc(C)cc1 | i | 25.9µM* | 6.7% | -20.9% | -10.0% | ?
CCC1(C2CCN(C(=O)c3ccc(C)cc3C)CC2)NC(=O)N(CCc2scnc2C)C1=O (stereo not given) | i | · | · | · | · | ·
O=C(NCCc1ccccc1)C(=O)NCC(c1cccs1)S(=O)(=O)c1cccs1 (stereo not given) | i | i | 9.3% | -7.4% | -19.9% | i
CCN(CC)c1ccc(NC(=O)CN2C(=O)c3cccnc3Oc3ccccc32)c(C)c1 | · | i | -4.4% | · | -27.4% | i
CCn1ccc2c(OCC(=O)NCc3ccccc3)cccc2c1=O | i | i | -1.1% | 5.8% | -10.1% | i
CC(=O)O[C@H]1[C@@H](O)[C@H](O)[C@H](Oc2c(O)c(C)c3c4c2[C@@H](C)CC[C@@H]4[C@@H](C)C[C@H]3C=C(C)C)O[C@H]1C | ? | ? | 11.2µM* | ? | -113.7% | 25.9µM*
O=C(N/N=C/c1cccs1)c1ccc2ncccc2c1 | i | i | -15.8% | 24.6% | -2.4% | i
CCCc1cc(=O)oc2c3c(c4c(c12)OC(C)(C)C=C4)OC(C)C(C)C3O (stereo not given) | ? | ? | ? | ? | 7.94µM* | ?
CCN1C(=O)c2cccc3c(S(=O)(=O)N(C)C)ccc1c23 | · | i | -5.1% | · | -49.0% | 13µM*
Cc1ccc(CSc2nc3ccncc3[nH]2)cc1 | ? | 11.6µM* | -16.0% | ? | -89.7% | i
CCOC(=O)c1[nH]c(C)c(CCC(=O)Nc2cc(C)ccc2OC)c1C | i | i | -3.8% | -16.9% | 1.5% | i
Cc1cc2c(c(-c3ccc(Cl)cc3)c1)OC(CNC(=O)Cc1c(C)noc1C)C2 (stereo not given) | i | · | · | · | · | ·
CCCN(CC(=O)Nc1ccccc1C)C(=O)C1CCN(c2ncnc3sc(C)c(C)c23)CC1 | i | i | ? | -19.1% | -14.3% | 20.6µM*
CN(Cc1ccccc1)Cc1nc2c(c(=O)n(C)c(=O)n2C)n1CCCc1ccccc1 | i | i | 1.6% | -0.5% | -6.4% | 16.4µM*
O=c1c2cc3c(nc2ncn1Cc1ccccc1F)CCCC3 | i | i | -15.2% | 140.8% | 0.1% | i
CS(=O)c1nc(-c2ccc(Br)cc2)cc(-c2ccccc2)c1C#N (stereo not given) | 20µM* | ? | -7.8% | 12.6µM* | -6.7% | ?
Cc1cccc(-c2nc(CN3CCCC(C(=O)NC4CCCCC4)C3)c(C)o2)c1 (stereo not given) | i | ? | ? | -8.2% | -18.7% | 20.6µM*
Cc1nn(C)c(C)c1CNC(=O)/C=C/c1ccccc1F | ? | i | 3.3% | 8.6% | 8.5% | 18.4µM*
Cc1ccc(C(=O)N2CCN(c3ccccc3F)CC2)cc1NC(=O)c1nsc2ccccc12 | i | i | -13.6% | -10.1% | -27.1% | i
COc1cccc(-c2cc(=O)c3cc(NC(=O)c4ccc(Cl)cc4)ccc3[nH]2)c1 | i | 1.3µM* | -2.7% | 7.7% | 17.2% | i
CCOC(=O)CNC(c1ccccc1)c1cc(Br)ccc1NC(=O)c1cccc(Cl)c1 (stereo not given) | ? | i | -19.4% | -17.5% | -29.7% | ?
COc1cc(-c2noc(C)c2C#Cc2ccsc2)cc(OC)c1OC | i | ? | 11.2µM* | 0.0% | -19.9% | 3.26µM*!
SMILES | S2 tox | KB-3-1 tox | TGFb inhibitor | ATXN2 expr inh | HepG2 viability | KB-V1 MDR tox
Cc1ccc(NC(=O)c2ccc(OCC3CCCO3)cc2)cc1 (stereo not given) | i | i | -5.1% | 67.9% | -7.3% | 20.6µM*
Cc1ccc2c(c1)nnn2C1CCN(S(=O)(=O)c2ccc(C(=O)NC3CCCC3)cc2)CC1 | i | i | -1.3% | -16.3% | 1.5% | ?
O=C(OCC(F)(F)F)c1cccc(COc2ccc3ccccc3c2)c1 | i | i | 4.1% | 2µM* | 11.4% | i
Clc1ccc(C2=Nn3c(nnc3-c3n[nH]c4c3CCC4)SC2)cc1 | ? | 3.66µM* | ? | -4.9% | -52.0% | 3.66µM*
CCc1ccccc1N1CC(c2nc3ccccc3n2CCOc2ccc(Cl)c(C)c2)CC1=O (stereo not given) | ? | ? | 11.2µM* | ? | 10µM* | i
O=C(c1cccc(S(=O)(=O)NCc2ccccc2)c1)N1CCN(c2cccc(C(F)(F)F)c2)CC1 | i | ? | ? | ? | -11.7% | 16.4µM*
COc1ccc2c(Sc3ccc(C)cc3)c(C(=O)NCc3ccc(F)cc3)[nH]c2c1 | i | i | 1.1% | 10.6% | 0.3% | i
Cc1cc(C(=O)Nc2cccc(-c3nc(CNC(=O)c4ccccc4C(F)(F)F)c(C)o3)c2)c(C)o1 | i | · | · | · | · | ·
COc1ccccc1CNS(=O)(=O)c1ccc2c(c1)CC(C)N2C(=O)C1CC1 (stereo not given) | ? | i | ? | · | -73.5% | ?
O=C(N/N=C\c1ccc([N+](=O)[O-])o1)C1COc2ccccc2O1 (stereo not given) | i | ? | 15.8µM* | -31.2% | -146.2% | i
CC(=O)Nc1cc(-c2ccccc2F)cn2c(-c3ccccc3)cnc12 | ? | i | -14.4% | 3.7% | -32.6% | i
Cc1c(C(=O)NCc2cccc([N+](=O)[O-])c2)sc(=O)n1Cc1ccc(C(C)C)cc1 | i | ? | ? | 3.1% | -31.1% | 9.2µM*
CCOC(=O)c1c(C)c(C(=O)NCc2cccs2)c(C)n1CC | i | i | -20.6% | 2.8% | -22.7% | 14.6µM*
CCCCn1c(=NC(=O)c2ccco2)c(C(=O)OCC)cc2c(=O)n3ccccc3nc21 | i | i | 5.4% | -14.0% | 3.1% | i
COc1cc(NC(=O)CN(C)C2CCCCC2)c(C)cc1[N+](=O)[O-] | i | i | 5.0% | 1.8% | 11.8% | 4.11µM*
COc1cccc2c1Oc1ncccc1N(c1ccc(C(=O)NCc3cccc(C)c3)s1)C2 | · | i | 1.5% | · | -0.3% | i
CC(C)N(CCCNC(=O)Nc1ccc(C(C)(C)C)cc1)C[C@H]1O[C@@H](n2cc(Br)c3c(N)ncnc32)[C@H](O)[C@H]1O | · | · | · | 21.7µM* | · | ·
CC1CCN(S(=O)(=O)c2ccc3c(c2)oc(=O)n3CC(=O)O)CC1 | · | · | -2.7% | · | 12.3% | ·
O=C(Nc1ccc(N2CCN(C(=O)c3ccco3)CC2)cc1)c1cc(Br)ccc1Cl | · | ? | -29.8% | ? | -12.7% | 2.06µM*
CNc1cc[n+](C)c2ccccc12 | · | i | 0.7% | · | -3.2% | ?
